From PubChem BioAssay
Efflux pump mplx = inhibitors of Candida efflux pumps in yeast, primary screen, S. cerevisiae, Nile Red, multiplex; S. cerevisiae Candida pump triplex; inhibition, % at 10 µM; 0.44% of 330,000 active;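 active = plate passing quality check with inhibition over a set limit, or well fluorescence over plate mean plus 4 SD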;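 also: Nile Red retained in pooled yeast measured as flow cytometry median fluorescence; 0% = buffer negative control and 100% = Enniatin B positive control; higher means more Nile Red kept so more efflux inhibition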
ALR H2O2 inh = inhibitors of human ALR sulfhydryl oxidase, primary screen, biochemical, H2O2 detection, HRP-luminol luminescence, single point; purified ALR, DTT oxidation; inhibition, % (test concentration not listed); 3.8% of 290,000 active; AID 485317, 2010;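 active = mean replicate inhibition above about 79%, with every replicate also reaching it, limit read from the data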
PABP1 MLLE inh = inhibitors of PABP1 MLLE–PAM2 peptide binding, primary screen, biochemical, fluorescence polarization, FITC-PAM2, GST-MLLE; inhibition, % at 20 µM; 0.36% of 360,000 active; Polyadenylate-binding protein 1 (Homo sapiens), P11940; AID 588489, 2011; in the data active = inhibition above about 35%, passing the limit was not always enough;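 also: plate controls were DMSO wells with GST-MLLE for no effect and wells lacking GST-MLLE protein for full effect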
Target sequence (P11940 whole entry, looked up): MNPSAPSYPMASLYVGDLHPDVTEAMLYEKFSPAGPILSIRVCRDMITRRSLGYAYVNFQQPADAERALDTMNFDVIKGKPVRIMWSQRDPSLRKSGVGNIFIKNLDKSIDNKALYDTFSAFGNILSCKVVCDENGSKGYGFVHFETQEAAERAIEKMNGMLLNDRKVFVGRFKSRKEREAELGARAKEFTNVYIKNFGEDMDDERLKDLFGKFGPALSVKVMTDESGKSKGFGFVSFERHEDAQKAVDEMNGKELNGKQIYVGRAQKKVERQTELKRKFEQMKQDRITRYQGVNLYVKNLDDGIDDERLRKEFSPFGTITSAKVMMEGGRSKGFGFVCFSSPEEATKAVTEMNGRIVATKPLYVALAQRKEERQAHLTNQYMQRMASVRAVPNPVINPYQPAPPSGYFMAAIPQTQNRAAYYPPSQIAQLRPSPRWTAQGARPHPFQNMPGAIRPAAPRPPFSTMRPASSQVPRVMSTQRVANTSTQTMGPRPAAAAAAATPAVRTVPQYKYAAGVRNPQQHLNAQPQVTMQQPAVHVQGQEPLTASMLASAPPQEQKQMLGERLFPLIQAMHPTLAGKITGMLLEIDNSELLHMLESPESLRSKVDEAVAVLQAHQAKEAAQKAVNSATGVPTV
SUMO HTRF inh = inhibitors of in vitro SUMOylation cascade, primary screen, biochemical, HTRF, uHTS. 0.36% of 290,000 active. inhibition, % at 35 µM. HTRF SUMOylation assay, SAE1/SAE2 + UBC9. SUMO-conjugating enzyme UBC9 (Homo sapiens), P63279; in the data active = inhibition above about 50%, passing the limit was not always enough
PABP FP inh = PABP poly(A) RNA binding inhibitors, primary screen, biochemical, fluorescence polarization, uHTS. 1% of 290,000 active. inhibition, % at 35 µM. AID 2014, 2009. Polyadenylate-binding protein 1 (Homo sapiens), P11940;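 also: calls also rest on retests at 20 µM and on dose response follow-up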
eIF4H inh = human eIF4H binding inhibitors, primary screen, translation initiation inhibitor project, biochemical, uHTS, fluorescence polarization; Eukaryotic translation initiation factor 4H (Homo sapiens), Q15056; eIF4H fluorescence polarization binding assay; inhibition, % at 35 µM; 0.94% of 290,000 active;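 also: calls also rest on retests at 20 µM and on dose response follow-up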
* = called active by the depositor; ? = inconclusive; nt = not tested or not shown; + = active, no number. An excerpt weighted towards active compounds, which were near 4.7% of everything screened. Unless noted, no rule for the calls is given here.

SMILES	Efflux pump mplx	ALR H2O2 inh	PABP1 MLLE inh	SUMO HTRF inh	PABP FP inh	eIF4H inh
COc1cccc(N2CCN(C(=O)c3ccc(CS(=O)Cc4ccc(Cl)cc4)o3)CC2)c1 (configuration not stated)	0	-4	13	2	-3	6
O=C(/C=C/c1ccc([N+](=O)[O-])cc1)Nc1cccc(C(=O)Nc2ccccc2C(=O)O)c1	0	91*	-1	17	19	0
COc1ccc(-c2nc(CS(=O)(=O)CC(=O)NCc3ccccc3Br)c(C)o2)cc1	0	98*	-5	10	-9	4
CC(C)C(N)c1csc(Nc2ccc(C(=O)c3ccccc3)cc2)n1 (configuration not stated)	nt	nt	-4	nt	nt	nt
O=C(O)c1ccccc1C(=O)Nc1c(-c2ccccc2)nc2ccccn12	0	2	-6	12	-3	-12
O=C(Nc1cc(Br)c(O)c(Br)c1)c1cccc(NC(=O)c2ccco2)c1	0	98*	-4	-5	10	-15
C[C@H](CO)NC(=O)c1nc[nH]c1C(=O)N[C@@H](C)c1ccccc1	nt	nt	-7	nt	nt	nt
CN1CCN(S(=O)(=O)c2ccc(NC(=S)NC(=O)C(C)(C)C)cc2)CC1	0	14	40*	14	-10	-3
Oc1ccc(Nc2ncnc3c2oc2ccccc23)cc1	0	42	-10	-2	12	-5
COc1cc(/C=C(/C#N)C(=O)Nc2ccccc2)ccc1OCc1ccc(C(=O)O)cc1	0	-5	-9	5	4	0
COCCN(C(=O)C1CCCO1)c1c(N)n(CC(C)C)c(=O)[nH]c1=O (configuration not stated)	0	0	-19	nt	nt	nt
COc1ccc(-c2nc(CS(=O)CC(=O)NCc3ccco3)c(C)o2)cc1OC (configuration not stated)	0	98*	16	-1	-10	8
COc1ccc(NC(=S)c2ccc(N(C)C)cc2)cc1	0	6	18	-1	3	-9
NC(=O)CSCc1nc2ccccc2s1	0	nt	24	4	54*	55*
C=CCn1cccc(C(=O)Nc2ccc(F)cc2)c1=O	0	0	1	-5	10	-5
Cc1nc(NC(=O)CSC2=NCCS2)sc1C(=O)N(C)C	0	99*	18	26	3	-6
CC(C)c1ccc(N(CC(=O)NCc2cccnc2)S(=O)(=O)c2ccccc2)cc1	0	-2	-11	-7	-4	-6
COc1cc(C2C(C(=O)OC(C)C)=C(C)Nc3[nH]c(=O)[nH]c(=O)c32)ccc1O (configuration not stated)	0	79*	3	-14	0	0
Cn1c(CO)cnc1SCC(=O)c1ccc(Cl)cc1	0	99*	-6	7	17	25
O=C(COC(=O)[C@H](Cc1ccccc1)NC(=O)c1ccco1)NCc1ccccc1	0	11	-5	11	6	-2
COc1cccc2sc3ccc(NCCC4CCCN4C)cc3c(=O)c12 (configuration not stated)	0	?	-17	14	60*	79*
Cc1cc(=O)n(CC(C)C)c(O)c1C#N	0	nt	-1	33	68*	119*
CCc1nc2sc3ccccc3c(=O)c2c(=O)n1Cc1ccco1	0	0	15	13	68*	69*
COc1ccc(COC(=O)CCNC(=O)c2ccc(Cl)cc2)cc1	0	-4	1	nt	nt	nt
CCSc1nnc(NC(=O)[C@@H](NC(=O)c2cc(OC)cc(OC)c2)C(C)C)s1	0	-3	-10	-6	2	3
SMILES	Efflux pump mplx	ALR H2O2 inh	PABP1 MLLE inh	SUMO HTRF inh	PABP FP inh	eIF4H inh
COc1cc(NS(=O)(=O)c2ccc(NC(=O)COc3ccccc3Cl)cc2)nc(OC)n1	0	93*	nt	-2	9	8
O=C(O)CCC(=O)Nc1ccccc1N1CCOCC1	0	-7	1	-6	55*	14*
Cc1ccc(C(=O)N2CCCC(Nc3ccc(F)cc3)C2)cc1C (configuration not stated)	0	99*	-29	25	-1	9
CC1CC(C)CN(C(=O)CN2C(=O)NC3(CCCCCC3)C2=O)C1 (configuration not stated)	0	-1	10	nt	nt	nt
CN1CCc2cccc3c2[C@H]1Cc1ccc(O)c(O)c1-3	0	99*	32	16	3	9
COc1cc(C=NNc2ccc(S(=O)(=O)Nc3ccccc3C(=O)O)cc2[N+](=O)[O-])ccc1O	0	99*	6	nt	nt	nt
Cc1cc2cc(CN3C(=O)c4ccccc4C3=O)ccc2n1C	0	1	48*	6	10	94
O=C1CC(=O)N2N=C(c3ccc([N+](=O)[O-])cc3)SC2=N1	0	?	15	-3	-13	28
CC(OC(=O)CN1C(=O)c2ccccc2C1=O)C(=O)NC1CCCCC1 (configuration not stated)	0	1	2	-5	10	-8
COCCNC(=S)N1CCC(NC(=O)c2ccco2)CC1	0	nt	-79	-18	2	3
Cc1cccc(Cc2c(C)nc3nc(SCC(=O)NCc4ccco4)nn3c2C)c1	0	77*	1	4	-4	0
COC(=O)C1=C(O)/C(=C\c2cc(C)n(-c3ccc(F)cc3)c2C)N=C1C	0	-10	10	13	+	59
Cc1ccc(C2C(C(=O)c3ccco3)=C(O)C(=O)N2c2ncccn2)cc1 (configuration not stated)	0	14	-3	8	0	3
Cc1ccc(-c2cc(C(=O)NCc3ccco3)c3ccccc3n2)o1	0	-1	16	28	28*	86*
Cc1c(OCC(=O)NC(Cc2ccc(Cl)cc2)C(=O)O)ccc2c1oc(=O)c1ccccc12 (configuration not stated)	0	88*	2	46	27	3
O=C(CCN1CCN(c2ccccc2)CC1)N/N=C/c1ccc(O)c(O)c1O	nt	nt	19	76*	81*	95
COC(=O)C(Cc1ccccc1)NC(=O)CC(C)CC(=O)Nc1ccc(C)cc1 (configuration not stated)	0	-4	4	1	-5	-10
COc1ccc2nc(C)cc(N/N=C/c3cccc(OC)c3O)c2c1	0	87*	-73	9	-4	-12
Cc1ccc(C)c(OCC(O)CN2CCCCC2C)c1 (configuration not stated)	0	-1	-18	2	2	3
CCCc1cc(=O)[nH]c(SC(C)C(=O)N2c3ccccc3CC2C)n1 (configuration not stated)	0	-2	15	nt	nt	nt
CCN1C[C@@H]2[C@@H]3C(=O)N(Cc4ccccc4)C(=O)[C@@H]3[C@](CC)(C1=O)N2C(=O)c1ccc(F)cc1	nt	nt	-14	nt	nt	nt
Cc1csc(NC(=O)c2ccc(C(=O)Nc3nc(C)cs3)cc2)n1	0	2	nt	14	3.5*	?
